Measurements reported in PubChem BioAssay (NCI).
“And” between values parts separate entries of the source, which are not always exact repeats. Equal values may be shown once. Compounds without any hit were thinned out: in the full panel of roughly 83,000, 20% have a hit.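 Negative percent growth values reflect cell death: -40 means 40% of the cells present at the start died, and -100 means all died.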 The source made the active and inactive calls. How the source made its calls: active means growth percent below 10; inactive means the rest.

Assays:
Experiment in all cases: NCI-60 one-dose screen, 48 h (100 = growth as untreated, 0 = no growth, -100 = all killed)
Settings in all cases: 10 µM unless noted
DU-145 prostate = tested on: DU-145 prostate
K-562 leukemia = tested on: K-562 leukemia
MALME-3M melanoma = tested on: MALME-3M melanoma
MDA-MB-231 breast = tested on: MDA-MB-231 breast
RXF 393 renal = tested on: RXF 393 renal
SF-268 CNS = tested on: SF-268 CNS
SF-295 CNS = tested on: SF-295 CNS
SF-539 CNS = tested on: SF-539 CNS
UACC-257 melanoma = tested on: UACC-257 melanoma
M14 melanoma = tested on: M14 melanoma
HT29 colon = tested on: HT29 colon
SNB-75 CNS = tested on: SNB-75 CNS
SNB-19 CNS = tested on: SNB-19 CNS
U251 CNS = tested on: U251 CNS
PC-3 prostate = tested on: PC-3 prostate
SK-MEL-5 melanoma = tested on: SK-MEL-5 melanoma
UACC-62 melanoma = tested on: UACC-62 melanoma
LOX IMVI melanoma = tested on: LOX IMVI melanoma
SK-MEL-28 melanoma = tested on: SK-MEL-28 melanoma
HCT-15 colon = tested on: HCT-15 colon

Measured: growth

CCCCn1c(=O)c(C(=O)NCc2ccccc2Cl)c(O)c2ccccc21
inactive: DU-145 prostate 84.6% | K-562 leukemia 42.3% | MALME-3M melanoma 98% | MDA-MB-231 breast 88.7% | RXF 393 renal 87.7% | SF-268 CNS 80.8% | SF-295 CNS 51.8% | SF-539 CNS 97.4% | UACC-257 melanoma 80.9% | M14 melanoma 59.4% | HT29 colon 75.5% | SNB-75 CNS 98.4% | SNB-19 CNS 82.6% | U251 CNS 68.2% | PC-3 prostate 34.1% | SK-MEL-5 melanoma 72.7% | UACC-62 melanoma 88.5% | LOX IMVI melanoma 55.4% | SK-MEL-28 melanoma 103%

Nc1cccnc1
inactive: DU-145 prostate 125% | K-562 leukemia 105% | MALME-3M melanoma 120% | MDA-MB-231 breast 110% | RXF 393 renal 126% | SF-268 CNS 108% | SF-295 CNS 122% | SF-539 CNS 113% | UACC-257 melanoma 82.9% | M14 melanoma 113% | HCT-15 colon 111% | HT29 colon 103% | SNB-19 CNS 109% | U251 CNS 103% | PC-3 prostate 97.9% | SK-MEL-5 melanoma 112% | UACC-62 melanoma 109% | LOX IMVI melanoma 104% | SK-MEL-28 melanoma 117%

COc1ccc(/C=C(/C)[N+](=O)[O-])cc1OC
3.01% (active) and 44.6% (inactive): SF-268 CNS
active: K-562 leukemia 7.3% and 5.18% | MALME-3M melanoma -22.6% and -51.7% | RXF 393 renal -91.1% and -95.7% | UACC-257 melanoma -88.6% and -67.5% | M14 melanoma -52.6% and -61.6% | HT29 colon -70.6% and -16.3% | U251 CNS -46.5% and -15.8% | LOX IMVI melanoma -51.5% and -88.8% | SK-MEL-28 melanoma -50.9% and 4.89%
inactive: DU-145 prostate 22.3% and 13.5% | MDA-MB-231 breast 11.3% and 28.8% | SF-295 CNS 98.6% and 104% | SF-539 CNS 15.1% | SNB-75 CNS 78.5% and 53.6% | SNB-19 CNS 65.9% and 79.3% | PC-3 prostate 19.4% and 47.7% | SK-MEL-5 melanoma 52.9% and 47.9%

C=CC[PH+](c1ccccc1)c1ccccc1.C=CC[PH+](c1ccccc1)c1ccccc1.[Pt+2].[S-]c1nc2ccccc2[nH]1.[S-]c1nc2ccccc2[nH]1
inactive: DU-145 prostate 15.1%
active: K-562 leukemia 4.86% | MALME-3M melanoma -72.8% | MDA-MB-231 breast -44.3% | RXF 393 renal -0.0777% | SF-268 CNS 1.83% | SF-295 CNS -9.49% | SF-539 CNS -28.6% | UACC-257 melanoma -25.7% | M14 melanoma -18.6% | HT29 colon -30.4% | SNB-75 CNS -64.5% | SNB-19 CNS 5.65% | U251 CNS -83% | PC-3 prostate 9.47% | UACC-62 melanoma -48.9% | LOX IMVI melanoma -95% | SK-MEL-28 melanoma -47.1%

CC[C@H](C)[C@H](NC(=O)C12CC(NC)(C1)C2)C(=O)N(C)[C@H](C[C@@H](OC(C)=O)c1nc(C(=O)N[C@@H](Cc2ccccc2)C[C@H](C)C(=O)OC)cs1)C(C)C
active: DU-145 prostate -8.21% | K-562 leukemia 6.14% | SF-295 CNS 4.61% | SF-539 CNS -7.76% | M14 melanoma 6.71% | HT29 colon -4.54% | LOX IMVI melanoma 5.36%
inactive: MALME-3M melanoma 69% | MDA-MB-231 breast 13.8% | RXF 393 renal 13.4% | SF-268 CNS 30.4% | UACC-257 melanoma 56.6% | HCT-15 colon 18.4% | SNB-75 CNS 23.5% | SNB-19 CNS 33.5% | PC-3 prostate 23.6% | UACC-62 melanoma 45% | SK-MEL-28 melanoma 53.4%

C[C@]12CC[C@H]3[C@@H](CC=C4c5nc(N)sc5CC[C@@]43C)[C@@H]1CC[C@@H]2O
inactive: DU-145 prostate 103% | K-562 leukemia 95.2% | MALME-3M melanoma 107% | MDA-MB-231 breast 111% | RXF 393 renal 99.4% | SF-268 CNS 97.1% | SF-295 CNS 100% | SF-539 CNS 98.5% | UACC-257 melanoma 92.6% | M14 melanoma 98.7% | HT29 colon 95.5% | SNB-75 CNS 89.9% | SNB-19 CNS 99.2% | U251 CNS 97.4% | PC-3 prostate 98.5% | SK-MEL-5 melanoma 98.5% | UACC-62 melanoma 87.8% | LOX IMVI melanoma 104% | SK-MEL-28 melanoma 113%

CC[C@H](C)[C@H](NC(=O)[C@H]1CCCCN1C)C(=O)N(C)[C@H](C[C@@H](OC(C)=O)c1nc(C(=O)NC23C4C5C2C2C3C4C52C(=O)OC)cs1)C(C)C (some centres not stated)
inactive: MALME-3M melanoma 56.9% | MDA-MB-231 breast 20.3% | RXF 393 renal 34.2% | SF-268 CNS 24.9% | UACC-257 melanoma 46.4% | M14 melanoma 10.2% | SNB-75 CNS 22.9% | SNB-19 CNS 28.1% | U251 CNS 10.8% | PC-3 prostate 23.5% | SK-MEL-28 melanoma 59.1%
active: DU-145 prostate -7.13% | K-562 leukemia 6.1% | SF-295 CNS 6.06% | SF-539 CNS -11.4% | HT29 colon -5.46% | SK-MEL-5 melanoma -56.9% | LOX IMVI melanoma 7.09%

C(=NC1CCCCC1)=NC1CCCCC1
inactive: DU-145 prostate 107% and 97.9% | K-562 leukemia 97.8% and 69% | MALME-3M melanoma 108% and 53.2% | MDA-MB-231 breast 97.2% and 88.3% | RXF 393 renal 109% and 94.6% | SF-268 CNS 108% and 88.2% | SF-295 CNS 87% | SF-539 CNS 101% and 97.7% | UACC-257 melanoma 133% and 44.3% | M14 melanoma 115% and 87.1% | HT29 colon 101% and 91.9% | SNB-75 CNS 87.5% and 79.6% | SNB-19 CNS 103% and 83.9% | U251 CNS 117% | PC-3 prostate 97.5% and 48.6% | SK-MEL-5 melanoma 103% and 61.4% | UACC-62 melanoma 104% and 87.6% | LOX IMVI melanoma 109% | SK-MEL-28 melanoma 97.2% and 94.9%

CC(=O)Nc1nc2c(s1)C1=CC[C@H]3[C@@H]4CC[C@H](OC(C)=O)[C@@]4(C)CC[C@@H]3[C@@]1(C)CC2
inactive: DU-145 prostate 72.1% | K-562 leukemia 35.1% | MALME-3M melanoma 66.5% | MDA-MB-231 breast 80.3% | SF-268 CNS 58.4% | SF-295 CNS 29.4% | SF-539 CNS 14% | UACC-257 melanoma 79.2% | M14 melanoma 39.7% | HT29 colon 26.6% | SNB-19 CNS 62% | U251 CNS 43.9% | PC-3 prostate 59.2% | SK-MEL-5 melanoma 36.9% | UACC-62 melanoma 49.5% | LOX IMVI melanoma 63.5% | SK-MEL-28 melanoma 54.7%
active: RXF 393 renal 7.7% | SNB-75 CNS 0.377%

O=P1(N(CCCl)CCCl)NCCCO1 (configuration not stated)
inactive: DU-145 prostate 124% | K-562 leukemia 104% | MALME-3M melanoma 96.5% | MDA-MB-231 breast 107% | RXF 393 renal 110% | SF-268 CNS 117% | SF-295 CNS 107% | SF-539 CNS 110% | UACC-257 melanoma 109% | M14 melanoma 101% | HCT-15 colon 106% | HT29 colon 102% | SNB-75 CNS 102% | SNB-19 CNS 102% | PC-3 prostate 106% | SK-MEL-5 melanoma 103% | LOX IMVI melanoma 104% | SK-MEL-28 melanoma 114%

CN1CCC2(CC1)C(C#N)C(=O)NC(=O)C2C#N (configuration not stated)
inactive: DU-145 prostate 112% | K-562 leukemia 94.5% | MALME-3M melanoma 107% | MDA-MB-231 breast 101% | RXF 393 renal 104% | SF-268 CNS 107% | SF-295 CNS 94.1% | SF-539 CNS 94.9% | UACC-257 melanoma 90.7% | M14 melanoma 107% | HCT-15 colon 98.4% | HT29 colon 118% | SNB-75 CNS 76.4% | SNB-19 CNS 99% | SK-MEL-5 melanoma 102% | UACC-62 melanoma 101% | LOX IMVI melanoma 100% | SK-MEL-28 melanoma 95.1%

O=[N+]([O-])c1cc(Cl)c(Cl)c([N+](=O)[O-])c1Cl
active: K-562 leukemia 7.08% | MALME-3M melanoma -26% | M14 melanoma 3.65% | HCT-15 colon -18.5% | LOX IMVI melanoma -26.2%
inactive: DU-145 prostate 85.4% | MDA-MB-231 breast 91.8% | RXF 393 renal 55.5% | SF-268 CNS 84.2% | SF-295 CNS 134% | SF-539 CNS 103% | UACC-257 melanoma 16.1% | HT29 colon 29.9% | SNB-19 CNS 103% | U251 CNS 78.7% | PC-3 prostate 66.8% | UACC-62 melanoma 86% | SK-MEL-28 melanoma 103%

N#CC(C#N)=Cc1cccc(F)c1
inactive: DU-145 prostate 105% | K-562 leukemia 96.8% | MALME-3M melanoma 110% | MDA-MB-231 breast 109% | RXF 393 renal 110% | SF-268 CNS 99.7% | SF-295 CNS 105% | SF-539 CNS 105% | UACC-257 melanoma 107% | M14 melanoma 107% | HCT-15 colon 105% | HT29 colon 104% | SNB-19 CNS 100% | PC-3 prostate 100% | UACC-62 melanoma 98.2% | LOX IMVI melanoma 98.9% | SK-MEL-28 melanoma 111%

Cn1cc(C(=O)C[n+]2ccccc2)c2ccccc21
inactive: DU-145 prostate 109% | K-562 leukemia 106% | MALME-3M melanoma 96.7% | MDA-MB-231 breast 100% | RXF 393 renal 99.6% | SF-268 CNS 94.7% | SF-295 CNS 102% | SF-539 CNS 89.6% | UACC-257 melanoma 111% | M14 melanoma 99.2% | HCT-15 colon 110% | HT29 colon 105% | SNB-19 CNS 105% | U251 CNS 97% | PC-3 prostate 90.4% | SK-MEL-5 melanoma 97.9% | LOX IMVI melanoma 93.2% | SK-MEL-28 melanoma 114%

COc1c(O)cc2c(c1OC)-c1ccc(SC)c(=O)cc1C(NC(C)=O)CC2 (configuration not stated)
inactive: MALME-3M melanoma 39.9% | RXF 393 renal 20.3% | SF-268 CNS 29.7% | UACC-257 melanoma 20.1% | M14 melanoma 15.7% | SNB-19 CNS 18.5% | LOX IMVI melanoma 15.4%
active: DU-145 prostate -28.7% | K-562 leukemia -24.9% | MDA-MB-231 breast 2.58% | SF-295 CNS 9.18% | SF-539 CNS -15% | HCT-15 colon -40.6% | HT29 colon -18.9% | SNB-75 CNS -13.2% | SK-MEL-5 melanoma -28.2%
